Pf growth 96h – P. falciparum growth inhibition at 96 hour, primary screen for plastid delayed-death inhibitors | P. falciparum luciferase reporter growth, 96 h | Potency, µM (highest dose often 28.7 µM), for the others: at the highest dose activity change, negative = inhibition, actives largely listed as inhibitors | hit rate 6.9% among 320,000 | AID 504834; further: potency means the concentration at half of the fitted maximal effect; on the % scale 0 is the no-effect control and ±100 the full control effect
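Delayed-death screen, second-generation endpoint: infected erythrocytes, 2% hematocrit, 0.05% parasitemia final; 96 hours at 37 C, 5% CO2; luciferase detection reagent; luminescence decrease equals reduced growth.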
FBPA Giardia inh – Giardia lamblia aldolase inhibition; AID 2451; Potency, µM (series often up to 59.6 µM), for the others: at the top dose activity, negative = inhibition, hits mostly inhibitors; hit rate 0.71% among 290,000; purified Giardia FBPA; A8B2U2; further: potency means the concentration at half of the fitted maximal effect; on the % scale 0 is the no-effect control and ±100 the full control effect; nearly all actives have a fitted effect of over 55% in size
Target sequence (A8B2U2 whole entry, looked up): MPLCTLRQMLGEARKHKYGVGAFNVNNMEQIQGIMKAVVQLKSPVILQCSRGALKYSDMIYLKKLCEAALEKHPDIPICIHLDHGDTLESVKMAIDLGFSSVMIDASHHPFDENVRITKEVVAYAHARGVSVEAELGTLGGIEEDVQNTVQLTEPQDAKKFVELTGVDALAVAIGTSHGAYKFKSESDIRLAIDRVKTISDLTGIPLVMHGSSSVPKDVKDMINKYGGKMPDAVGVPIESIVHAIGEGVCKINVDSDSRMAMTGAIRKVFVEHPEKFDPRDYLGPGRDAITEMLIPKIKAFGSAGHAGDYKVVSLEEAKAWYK
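Giardia FBPA (40 nM reagent) was preincubated 10 min at RT with compound (up to 57.5 uM final), then substrate plus GAPDH/TPI/NAD/arsenate coupling system with diaphorase/resazurin was added; resorufin fluorescence (525/598 nm) was read after 20 min.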
Shiga toxin inh – Shiga toxin inhibition. Vero cells, Shiga toxin protein synthesis inhibition reporter. inhibition, % at 38.7 µM. hit rate 9.2% among 290,000. AID 2315; in the data active means inhibition mostly above about 28%, no sharp cut-off; inactive means mostly below about 43%; further: 0% is about no effect
NS1 function inh – blocks influenza NS1 protein function; hit rate 0.4% among 270,000; Potency, µM (titrated, usually from 46.1 µM), without a hit: at the highest dose activity, positive = more growth; calls by dose curve; further: potency means the concentration at half of the fitted maximal effect; actives are rising curves; nearly all actives have a fitted effect of over 50% in size
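Growth recovery, yeast-based: influenza A NS1 expressed in S. cerevisiae causes slow growth, and suppressors are detected by OD600. The parent strain without NS1 is used as positive control.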
Pf growth 48h – P. falciparum growth inhibition at 48 hours (one generation) | AID 504832 | Potency, µM (titrated, usually from 28.7 µM), inactives show at the top dose activity change, negative = inhibition, most hits filed as inhibitors | hit rate 5.9% among 310,000 | P. falciparum luciferase growth in erythrocytes, 48 h; further: potency means the concentration at half of the fitted maximal effect; on the % scale 0 is the no-effect control and ±100 the full control effect
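Parasite viability was followed by luminescence of a genomically integrated firefly luciferase. Cultures held 0.1% parasitemia at 2% hematocrit (final), incubated under 5% CO2 at 37 C.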
CHX counter – counter-screen hit for Shiga toxin inhibitors, cycloheximide; cell reporter, cycloheximide protein synthesis inhibition counterscreen; max response, %; hit rate 12% among 300,000; in the data active means max response mostly above about 13%, no sharp cut-off; inactive means mostly below about 14%; further: read at 38.3 µM for the half of the compounds with a filed dose; 0% is about no effect
An asterisk follows results filed as active; ? = inconclusive; . = no result given; [ ] = remark or other dose. In the library only some 21% were active in any assay of this set; here they are far more common. Unless noted, the call rests on the fitted dose curve; in most records, active means well fitted curve in the direction sought with a large enough effect; inconclusive means small, poorly fitted or top-dose-only effect, or another doubt; inactive means no such curve, though single readings can be large; an effect the other way counts as inactive or inconclusive.

SMILES	Pf growth 96h	FBPA Giardia inh	Shiga toxin inh	NS1 function inh	Pf growth 48h	CHX counter
O=C1CCN(Cc2ccc([N+](=O)[O-])cc2)CCN1[C@H](CO)c1ccccc1	?	14%	-4	-5%	?	-3
Cc1ccc(C(=O)Oc2cccc(-n3cnnn3)c2)cc1	-29%	1%	57*	-15%	261%	40*
CCOc1ccc(-c2nc(CSCC(=O)NC3CCCc4ccccc43)c(C)o2)cc1 (stereo unspecified)	13µM*	-1%	13	9%	.	6
Cc1ccc(C(=O)COC(=O)c2cnccn2)cc1	.	3%	-2	-2%	11%	-2
CN(C)c1ccc([P+](=O)c2ccc(N(C)C)cc2)cc1	?	3%	15	.	17%	26
CCOc1cc(NC(=S)NCC2CCCO2)c(OCC)cc1NC(=O)c1cccc(F)c1 (stereo unspecified)	8%	-6%	6	?	?	18
CCCc1nc2ccc(NC(=O)c3ccco3)cc2c(=O)n1Cc1ccc(Cl)cc1	?	.	41	15%	1.3µM*	12
CSc1ccc(NC(=O)N2CCC(C(=O)c3ccc(F)cc3)CC2)cc1	29%	5%	24	-1%	-8%	13
CN(C)CC[n+]1ccc(C(=O)c2ccccc2)cc1	61%	?	.	9%	?	-2
Cc1ccc(C(=O)NCCSc2ccc(Cl)cc2)cc1[N+](=O)[O-]	4.1µM*	-6%	4	?	13µM*	6
C(=N\N1CCN(Cc2ccccc2)CC1)/c1ccc(-c2ccccc2)cc1	19%	1%	-3	7%	-5%	1
Cc1nn(-c2nc3ccccc3[nH]2)c(N)c1-c1ccccc1	-19%	0%	67*	-6%	53%	42*
CCn1cc(C(=O)NCCc2ccccc2)c(=O)c2cc(F)c(N3CCN(C)CC3)cc21	?	3%	11	3%	10µM*	13*
COc1ccc(S(=O)(=O)n2cccc2)c(OC)c1	26%	-4%	7	0%	-2%	6
CCN1CCN(Cc2ccc(NC(=O)c3cc(NC(=O)c4cncc(-c5ccc(C#N)cc5)c4)cc(OC)c3)cc2C(F)(F)F)CC1	0.1µM*	9%	-11	-8%	0.47µM*	-5
CC1CCc2sc(C(=O)Nc3ccc(C(N)=O)cc3)cc2C1 (stereo unspecified)	3%	-3%	23	-1%	0%	32*
CCOc1cc(CN2CCCC(C(=O)c3cccc(C(F)(F)F)c3)C2)ccc1O (stereo unspecified)	8%	-11%	-8	5%	5.2µM*	8
NC(N)=NCc1cccc(I)c1	11µM*	-5%	.	5%	?	.
Cc1cc(/C=C2/C(=O)NN(c3ccccc3)C2=O)c(C)n1-c1ccc(O)cc1	23%	-1%	13	29%	16%	18
CC(=O)Nc1cccc(Oc2ccc(-c3noc(C)n3)cc2)c1	9%	-9%	79*	-88%	208%	44*
O=C(NCc1ccc(CNC(=O)c2ccco2)cc1)c1ccco1	12µM*	.	-13	7%	-3%	5
O=C(NCc1cccnc1)C(Cl)(Cl)Cl	3.7µM*	6%	-6	1%	-13%	-4
CCCC(c1nnnn1Cc1ccco1)N1CCN(c2ccccc2)CC1 (stereo unspecified)	20%	-17%	18	-7%	?	0
CC(=O)n1cc(/C=N/NC(=O)c2ccccc2O)c2ccccc21	-3%	18%	66*	5%	48%	26*
CCOc1ccc(NC(=O)CN(C)C(=O)CCNC(=O)c2ccccc2Cl)cc1OCC	7%	.	.	.	-20%	.
SMILES	Pf growth 96h	FBPA Giardia inh	Shiga toxin inh	NS1 function inh	Pf growth 48h	CHX counter
O=S(=O)(c1ccccc1Br)N(Cc1ccccc1)Cc1ccco1	.	1%	12	.	.	8
COc1cccc(OCC(O)CN2CCOCC2)c1 (stereo unspecified)	?	-10%[12.9 µM]	9	4%	?	6
CC[C@H]1CN2CCC1C[C@H]2[C@H](O)c1ccnc2ccc(OC)cc12 (stereo partly specified)	0.052µM*	.	.	.	0.093µM*	.
CC1CCc2sc(C(=O)NNC(=O)c3ccncc3)cc2C1 (stereo unspecified)	7%	.	.	.	-10%	.
COC(=O)c1ccc(OCC(=O)N2CCCc3ccccc32)cc1	?	8%	-3	-14%	-11%	0
CC(=O)OCC(=O)N1N=C(c2ccc3ccccc3c2)CC1c1ccccc1 (stereo unspecified)	44%	0%	67	.	85%	33*
O=C(CC1CC2CCC1C2)OCC(=O)c1c[nH]c2ccccc12 (stereo unspecified)	5.2µM*	-1%	148*	-138%	?	53*
CC(C)(C)c1nnc(N/N=C/c2cc(Br)ccc2O)n(N)c1=O	8.3µM*	5%	-9	-3%	3.3µM*	-5
Cc1ccc(/C=C/C(=O)NCc2cccs2)cc1	-16%	-4%	139*	-5%	59%	66*
CC(=O)c1ccccc1NC(=O)COc1ccc(N(C)S(=O)(=O)c2ccc(C)c(C)c2)cc1	12µM*	.	.	.	10µM*	.
O=C(Cn1c(=O)c(=O)n(Cc2ccccc2)c2ccc(Cl)cc21)Nc1ccc(F)cc1F	?	-2%	-10	2%	-36%[5.75 µM]	-2
Cc1ccc(NC(=O)c2nnn(CC(=O)Nc3ccc4c(c3)OCO4)c2N)cc1C	0%	-9%	23	1%	23%	21*
O=C(NCCN1CCOCC1)C(=O)c1c[nH]c2ccccc12	?	14%	9	18%	15%	-4
CC1CCc2nc(NC(=O)C3CC3)sc2C1 (stereo unspecified)	.	3%	82*	-5%	113%	51*
Cc1cc(Cn2nnc3ccccc32)c(O)c(C(C)(C)C)c1	?	.	.	.	12µM*	.
CCn1cnc2sc(C(=O)Nc3ccc4c(c3)OCO4)c(C)c2c1=O	74%	-5%	94*	1%	174%	38*
COc1ccc(Oc2ncc3nc(-c4ccc(OC)cc4)c(=O)n(Cc4cccs4)c3n2)cc1	.	2%	.	.	.	.
CC(=O)c1cccc(NC(=O)c2ccc3c(c2)C(=O)N(Cc2cccnc2)C3=O)c1	87%	.	-47	3%	13%	-2
CCN1CCN(Cc2ccc(NC(=O)c3ccc(C)c(NC(=O)c4cccc5[nH]ccc45)c3)cc2C(F)(F)F)CC1	10µM*	-6%	94*	-8%	12µM*	53*
Nc1nc(SCCO)[nH]c(=O)c1NC(=O)c1ccc(Br)o1	28%	.	-4	-1%	101%	-3
CC[C@H](C)[C@H](NC(=O)[C@H](CO)NC(=O)[C@H](CC(C)C)NC(=O)[C@@H]1CCCN1C(=O)[C@@H]1CCCN1C(=O)[C@H](CC(=O)O)NC(=O)[C@@H](N)CC(=O)O)C(=O)N[C@@H](CC(=O)O)C(=O)N[C@@H](CC(C)C)C(=O)N[C@H](C(=O)N[C@@H](Cc1ccccc1)C(=O)N[C@@H](Cc1cnc[nH]1)C(=O)N[C@@H](CC(C)C)C(=O)N[C@@H](CC(C)C)C(=O)N[C@@H](CCCNC(=N)N)C(=O)N[C@H](C(=O)N[C@@H](CC(C)C)C(=O)N[C@@H](CC(C)C)C(=O)N[C@@H](CCC(=O)O)C(=O)N[C@@H](CC(C)C)C(=O)N[C@@H](C)C(=O)N[C@@H](CCCNC(=N)N)C(=O)N[C@H](C(=O)N[C@@H](CCC(N)=O)C(=O)N[C@@H](CO)C(=O)N[C@@H](CCC(N)=O)C(=O)N[C@@H](CCCNC(=N)N)C(=O)N[C@@H](CCC(=O)O)C(=O)N[C@@H](CCCNC(=N)N)C(=O)N[C@@H](C)C(=O)N[C@@H](CCC(=O)O)C(=O)N[C@@H](CCC(N)=O)C(=O)N[C@@H](CC(N)=O)C(=O)N[C@@H](CCCNC(=N)N)C(=O)N[C@H](C(=O)N[C@H](C(=O)N[C@@H](Cc1ccccc1)C(=O)N[C@@H](CC(=O)O)C(=O)N[C@@H](CO)C(=O)N[C@H](C(N)=O)C(C)C)[C@@H](C)CC)[C@@H](C)CC)[C@@H](C)O)[C@@H](C)O)[C@@H](C)O	.	-1%	-7	.	.	13
Oc1ccc(-c2csc(Nc3ncccn3)n2)c(O)c1	-2%	-11%	88*	.	320%	59*
COC(=O)C1=C(c2ccc(OC)c(OC)c2)C[C@@H]2CC[C@H]1N2C(=O)NCc1ccc(F)cc1	?	.	.	.	-53%	.
Oc1ccc(C=NCC2COc3ccccc3O2)cc1 (stereo unspecified)	-19%	-4%	24	-10%	5%	-3
CN(C)c1ccc(N=Nc2ccccc2Br)cc1	441%	2%	37*	-3%	98%	38*
